# Data as given in PubChem BioAssay AID588518 (NMMLSC, 2011).
# Among all 1,700 compounds or so, about 20 (1%) were called active. No stated cut-off is given here; in the data, active means inhibition above about 26%; inactive means the rest. The sample as a whole holds a higher share of actives than the screen did.
# Test system: Candida albicans multidrug efflux pump MDR1 (expressed in S. cerevisiae AD1-8u)
# Experiment: CaMdr1 pump blockers in yeast – flow cytometry, singleplex, Cherry Pick1 set, confirmation (AID 588518);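 further: 0% = DMSO vehicle and 100% = reference inhibitor; higher means more Nile Red retained so more efflux inhibition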
# Conditions: S. cerevisiae AD/CaMDR1, Nile Red efflux, at 10 µM, active compounds read high
row,SMILES,inhibition
1,CN1CCN(S(=O)(=O)c2ccc(NC(=S)NC(=O)C3CC3)cc2)CC1,-0.06% (inactive)
2,C=CCC[C@@H](Cc1ccc(F)cc1)C(=O)OC[C@H](Cc1c[nH]c2ccccc12)NC(=O)[C@@H](CC=C)CC(=O)N(CCO)Cc1ccccc1,56.2% (active)
3,CCCCCCCCCCCCCCCC(=O)OC/C=C(C)/C=C/C=C(C)/C=C/C1=C(C)CCCC1(C)C,-0.1% (inactive)
4,CCn1c(/C=C/c2ccc([N+](=O)[O-])o2)nc2ccccc2c1=O,1.88% (inactive)
5,CC[n+]1cc(C)ccc1/C=C/c1ccc(N(C)C)cc1,10.7% (inactive)
6,O=C(/C=C/c1c(Cl)cccc1Cl)NCc1ccccc1,0.02% (inactive)
7,CCOc1ccccc1/C=c1\sc2nc(-c3ccco3)nn2c1=O,0.22% (inactive)
8,Cc1cccc(NC(=O)COc2ccccc2C)n1,-0.06% (inactive)
9,Cc1ccc(/C=C(\C#N)C(=O)Nc2cccc3ncccc23)o1,-0.29% (inactive)
10,CSCCC(NS(=O)(=O)c1ccc(C)cc1)C(=O)N1CCCC1 (stereo unspecified),-0.25% (inactive)
11,CC(/C=N/NC(=O)c1cc(-c2ccc3ccccc3c2)n[nH]1)=C\c1ccco1,-0.25% (inactive)
12,CCCc1nc(N2CCN(C)CC2)c2sc(=S)n(-c3ccccc3)c2n1,-0.01% (inactive)
13,C[n+]1ccc(/C=C/c2c[nH]c3ccccc23)cc1,5.81% (inactive)
14,O=C(Nc1ccc(NC(=O)c2cccs2)cc1)c1ccc2ccccc2c1,0.05% (inactive)
15,COc1ccccc1/C=C/C=N/n1c(-c2ccc(Cl)cc2Cl)n[nH]c1=S,0.32% (inactive)
16,COc1cccc(NC(=O)CN(C)C(=O)/C=C/c2cc(OC)ccc2OC)c1,-0.16% (inactive)
17,O=S(=O)(c1ccccc1)N1CCc2ccccc21,0.11% (inactive)
18,COc1ccccc1CSc1ncc(-c2ccc([N+](=O)[O-])cc2)[nH]1,-0.17% (inactive)
19,CCCCCC(=O)Nc1ccc(C(=O)N/N=C/c2ccc([N+](=O)[O-])cc2)cc1,-0.14% (inactive)
20,CC(C)C(=O)N1CCC2(CC1)Oc1ccc(F)cc1C(=O)C21CC(c2ccccc2)=NO1 (stereo unspecified),45.9% (active)
21,Cc1ccc(OCc2cc(C(=O)N(C)CCc3ccccc3)no2)cc1C,-0.03% (inactive)
22,CSCCC(NC(=O)COc1ccccc1)C(=O)OCCOc1ccc(Br)cc1 (stereo unspecified),-0.39% (inactive)
23,COc1ccc(S(=O)(=O)N2CCOC2CNC(=O)C(=O)NCc2ccc(F)cc2)cc1 (stereo unspecified),0.32% (inactive)
24,CCCCN1C(=O)/C(=C/C=C2/C=Cc3ccccc3N2CC)SC1=S,-0.28% (inactive)
25,COc1ccccc1NC(=O)C1CCCN1S(=O)(=O)c1ccc(Cl)cc1 (stereo unspecified),-0.11% (inactive)
26,O=C(Cn1c(COc2ccccc2)nc2ccccc21)Nc1cc(Cl)c(Cl)cc1Cl,0.02% (inactive)

row,SMILES,inhibition
1,Cc1nn(C)cc1C(=O)Nc1ccccc1Br,-0.15% (inactive)
2,O=C1NC(=O)C2C1C(c1ccc([N+](=O)[O-])cc1)=NN2Cc1ccccc1 (stereo unspecified),0.35% (inactive)
3,COc1cccc(-c2sc3ccc(OC)cc3c2-c2ccc(OCCN3CCCCC3)cc2)c1,20.7% (inactive)
4,COc1ccc(C(=O)C2CCCN(Cc3cccn3-c3ccccn3)C2)c(C)c1 (stereo unspecified),-0.17% (inactive)
5,CCc1ccc(NC(=O)Cn2ncn3c(cc4ccccc43)c2=O)cc1,-0.1% (inactive)
6,CCNC(=O)c1c(O)c2cccc3c2n(c1=O)CC3,-0.2% (inactive)
7,O=C(Cc1ccccc1)NCC1OCCc2ccccc21 (stereo unspecified),-0.13% (inactive)
8,O=C(NCc1ccccc1)C(=O)NCC1OCCN1S(=O)(=O)c1ccc(Br)cc1 (stereo unspecified),-0.13% (inactive)
9,CC12CCC(C(=O)N(c3cccc(Cl)c3)C1=O)C2(C)C (stereo unspecified),-0.13% (inactive)
10,Cc1cc(C)cc(NC(=O)C(OC(=O)c2ccc(O)cc2)c2ccccc2)c1 (stereo unspecified),-0.15% (inactive)
11,Cc1nc2c(C(=O)NCc3ccc4c(c3)OCO4)c[nH]n2c(=O)c1Cc1ccccc1F,-0.28% (inactive)
12,Cc1ccc(Cn2nnc3c(=O)[nH]c(C4CCN(S(=O)(=O)/C=C/c5ccccc5)CC4)nc32)cc1,-0.18% (inactive)
13,Cc1csc(NC(=O)c2ccc(-c3ccc(Cl)cc3Cl)o2)n1,0.14% (inactive)
14,COc1ccc(NC(=S)N2CCc3cc(OC)c(OC)cc3C2)cc1,-0.21% (inactive)
15,COc1ccc2[nH]c3c(C)c4cc[n+](C)cc4c(C)c3c2c1,0.07% (inactive)
16,Cc1ccc2c(c1)NC(=O)[C@@]1(C)[C@@H](c3ccccc3)[C@H]3COc4ccc(Cl)cc4[C@@H]3N1C2=O,-0.01% (inactive)
17,Cc1cc(C(=O)Nc2ccc(C)c(S(=O)(=O)N3CCOCC3)c2)c2ccccc2n1,-0.31% (inactive)
18,Cc1c(CCOC(=O)CC23CC4CC(CC(C)(C4)C2)C3)sc[n+]1Cc1ccc([N+](=O)[O-])cc1,-0.01% (inactive)
19,CN=C(c1ccccc1)c1c(C)cccc1C,-0.14% (inactive)
20,COc1ccc2sc(-c3ccccc3OC)c(-c3ccc(OCCN4CCCC4)cc3)c2c1,5.13% (inactive)
21,CCNc1c(NS(=O)(=O)c2ccc(C3CCCCC3)cc2)c(=O)oc2ccccc12,-0.16% (inactive)
22,CCOc1ccc2nc(Cl)c(C3CC(c4ccccc4)=NN3C(=O)c3cccs3)cc2c1 (stereo unspecified),0% (inactive)
23,O=C(CCCCCn1c(=O)[nH]c2ccccc2c1=O)NCCc1c[nH]c2ccccc12,-0.03% (inactive)
24,CCOc1ccc(/C=C2\SC(=S)N(NC(=O)c3ccncc3)C2=O)cc1OC,-0.14% (inactive)
25,CCCCOc1ccc(C(=O)NCC(=O)OCC(=O)c2c(N)n(C)c(=O)n(C)c2=O)cc1,-0.28% (inactive)
26,COc1ccc(-c2sc3ccccc3c2-c2ccc(OCCN3CCOCC3)cc2)cc1,0.1% (inactive)

row,SMILES,inhibition
1,Cc1cc(/C=N/NC(=O)CC2(C)OCCO2)c(C)n1-c1ccc(Cl)c(Cl)c1,0.16% (inactive)
2,Cc1ccc(Cn2c(C)nc3c(c2=O)c2nc4ccccc4nc2n3Cc2ccco2)cc1,0.02% (inactive)
3,COc1ccc(C(=O)NC2CCCc3c2cnn3-c2cccc(C)c2C)c(OC)n1 (stereo unspecified),-0.16% (inactive)
4,Cc1nn(C)cc1N1C(=O)c2cccc3c(N)ccc(c23)C1=O,0.11% (inactive)
5,O=C(CN1C(=O)C2C3CCC(C3)C2C1=O)Oc1ccc2ccccc2c1 (stereo unspecified),0.12% (inactive)
6,CC1CCc2c(sc(NC(=O)c3ccc(Cn4cc(Br)cn4)o3)c2C(N)=O)C1 (stereo unspecified),-0.1% (inactive)
7,CCOC(=O)c1c(NC(=S)NC(=O)c2ccco2)sc2c1CCCC2,-0.19% (inactive)
8,COc1ccc(C(=O)NC(=S)Nc2ccc(N3CCCC3)cc2)cc1OC,-0.18% (inactive)
9,CN(C)S(=O)(=O)c1cc(C(=O)Nc2ccn(C)n2)c(Cl)cc1Cl,-0.29% (inactive)
10,O=C(OCc1ccc(-c2ccccc2)cc1)c1cccc(O)c1,-0.19% (inactive)
11,Cc1ccc(N=C2NC(=O)/C(=C/C=C/c3ccco3)S2)cc1C,0.12% (inactive)
12,CC(/C=C/c1ccccc1)=N\NC(=O)C1CC1(C)c1ccccc1 (stereo unspecified),-0.16% (inactive)
13,NNC(=O)COc1ccc(C2SCCS2)cc1,-0.31% (inactive)
14,COc1ccc(/C=C(\C#N)c2c[nH]c3ccccc23)cc1,0.1% (inactive)
15,CCOc1ccc(C2/C(=C(/O)c3ccc4c(c3)CC(C)O4)C(=O)C(=O)N2CCCn2ccnc2)cc1 (stereo unspecified),0.05% (inactive)
16,C/C(N)=C(/C#N)C(=O)COC(=O)c1cc(-c2cccc(Br)c2)nc2ccccc12,-0.13% (inactive)
17,O=C(CNC(=O)c1ccc(-c2ccccc2)cc1)OCc1ccc(Cl)cc1,0.01% (inactive)
18,CCCc1nnc(SCC(=O)Nc2ccc(C(=O)OCC)cc2)o1,0.19% (inactive)
19,COc1ccc(C(=O)NC2CC(C)(C)Cc3c2cnn3-c2ccccc2)c(OC)c1 (stereo unspecified),-0.03% (inactive)
20,O=C(CSc1nnc(-c2cccnc2)n1Cc1ccco1)c1ccc(Cl)c(Cl)c1,0.13% (inactive)
21,Cc1ccc2[nH]c3c(=O)n(CC(=O)NCCc4ccc(Cl)cc4)ncc3c2c1,-0.13% (inactive)
22,O=C(Cc1ccc(Br)cc1)N1CCN(c2ccccn2)CC1,-0.14% (inactive)
23,CCOC(=O)CNC(=O)CSc1nnnn1-c1cc(C)ccc1C,-0.31% (inactive)
24,Cc1oc2cc3oc(=O)ccc3cc2c1C,-0.03% (inactive)
